# Measured values published in the supplement of paper PMC9446081.
# ± gives the standard deviation of the averaged measurements.
# What was measured:
# Test in all cases: relative enzymatic activity vs untreated control (fraction); higher = less inhibition
# Details in all cases: 100 µM; incubation time: 2 h at 37 C
# DNA gyrase = test system: DNA gyrase
# Description: (§1)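 In vitro enzymatic inhibition assays (ProFoldin kits) for 12 purified essential E. coli enzymes or complexes, each treated with 218 active antibacterial compounds at 100 µM for 2 h at 37°C. Read-outs were fluorescence or absorbance (phosphate detection, dye binding), converted to activity via standard curves and expressed relative to untreated DMSO controls.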
# DNA helicase = DNA helicase (UniProt P0ACB1)
# Sequence of DNA helicase (P0ACB1 whole entry): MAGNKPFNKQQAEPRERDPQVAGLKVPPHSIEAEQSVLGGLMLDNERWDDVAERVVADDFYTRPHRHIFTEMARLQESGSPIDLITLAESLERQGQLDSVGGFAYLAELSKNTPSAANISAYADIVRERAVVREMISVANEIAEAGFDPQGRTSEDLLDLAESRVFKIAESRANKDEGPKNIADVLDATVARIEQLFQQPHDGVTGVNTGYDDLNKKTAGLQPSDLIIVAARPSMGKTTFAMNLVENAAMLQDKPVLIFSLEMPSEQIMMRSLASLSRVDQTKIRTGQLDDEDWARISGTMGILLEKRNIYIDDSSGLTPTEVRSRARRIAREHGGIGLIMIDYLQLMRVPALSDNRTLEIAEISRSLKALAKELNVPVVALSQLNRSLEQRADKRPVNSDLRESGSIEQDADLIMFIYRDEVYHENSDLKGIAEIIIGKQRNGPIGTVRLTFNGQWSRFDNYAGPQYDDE
# Description: as §1
# DNA ligase = DNA ligase (UniProt B1XA82)
# Sequence of DNA ligase (B1XA82 whole entry): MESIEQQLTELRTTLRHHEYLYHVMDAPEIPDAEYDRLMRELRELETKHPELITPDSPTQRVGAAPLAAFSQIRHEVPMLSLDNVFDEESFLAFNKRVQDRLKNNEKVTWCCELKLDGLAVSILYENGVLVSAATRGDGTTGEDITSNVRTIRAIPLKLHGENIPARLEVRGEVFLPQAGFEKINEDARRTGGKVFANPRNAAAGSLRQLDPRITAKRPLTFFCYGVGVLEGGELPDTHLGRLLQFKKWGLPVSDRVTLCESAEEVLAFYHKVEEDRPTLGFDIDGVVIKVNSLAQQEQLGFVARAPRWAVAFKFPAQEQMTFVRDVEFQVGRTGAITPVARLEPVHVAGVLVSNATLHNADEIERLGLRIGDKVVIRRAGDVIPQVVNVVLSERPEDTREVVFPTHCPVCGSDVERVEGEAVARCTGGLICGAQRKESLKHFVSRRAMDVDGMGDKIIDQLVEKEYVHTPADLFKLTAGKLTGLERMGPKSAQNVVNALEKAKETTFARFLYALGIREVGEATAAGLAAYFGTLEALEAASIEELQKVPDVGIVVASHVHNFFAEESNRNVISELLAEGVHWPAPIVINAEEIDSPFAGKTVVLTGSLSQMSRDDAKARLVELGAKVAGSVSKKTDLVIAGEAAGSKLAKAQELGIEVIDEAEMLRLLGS
# Description: as §1
# DNA polymerase = DNA polymerase (UniProt P10443)
# Sequence of DNA polymerase (P10443 whole entry): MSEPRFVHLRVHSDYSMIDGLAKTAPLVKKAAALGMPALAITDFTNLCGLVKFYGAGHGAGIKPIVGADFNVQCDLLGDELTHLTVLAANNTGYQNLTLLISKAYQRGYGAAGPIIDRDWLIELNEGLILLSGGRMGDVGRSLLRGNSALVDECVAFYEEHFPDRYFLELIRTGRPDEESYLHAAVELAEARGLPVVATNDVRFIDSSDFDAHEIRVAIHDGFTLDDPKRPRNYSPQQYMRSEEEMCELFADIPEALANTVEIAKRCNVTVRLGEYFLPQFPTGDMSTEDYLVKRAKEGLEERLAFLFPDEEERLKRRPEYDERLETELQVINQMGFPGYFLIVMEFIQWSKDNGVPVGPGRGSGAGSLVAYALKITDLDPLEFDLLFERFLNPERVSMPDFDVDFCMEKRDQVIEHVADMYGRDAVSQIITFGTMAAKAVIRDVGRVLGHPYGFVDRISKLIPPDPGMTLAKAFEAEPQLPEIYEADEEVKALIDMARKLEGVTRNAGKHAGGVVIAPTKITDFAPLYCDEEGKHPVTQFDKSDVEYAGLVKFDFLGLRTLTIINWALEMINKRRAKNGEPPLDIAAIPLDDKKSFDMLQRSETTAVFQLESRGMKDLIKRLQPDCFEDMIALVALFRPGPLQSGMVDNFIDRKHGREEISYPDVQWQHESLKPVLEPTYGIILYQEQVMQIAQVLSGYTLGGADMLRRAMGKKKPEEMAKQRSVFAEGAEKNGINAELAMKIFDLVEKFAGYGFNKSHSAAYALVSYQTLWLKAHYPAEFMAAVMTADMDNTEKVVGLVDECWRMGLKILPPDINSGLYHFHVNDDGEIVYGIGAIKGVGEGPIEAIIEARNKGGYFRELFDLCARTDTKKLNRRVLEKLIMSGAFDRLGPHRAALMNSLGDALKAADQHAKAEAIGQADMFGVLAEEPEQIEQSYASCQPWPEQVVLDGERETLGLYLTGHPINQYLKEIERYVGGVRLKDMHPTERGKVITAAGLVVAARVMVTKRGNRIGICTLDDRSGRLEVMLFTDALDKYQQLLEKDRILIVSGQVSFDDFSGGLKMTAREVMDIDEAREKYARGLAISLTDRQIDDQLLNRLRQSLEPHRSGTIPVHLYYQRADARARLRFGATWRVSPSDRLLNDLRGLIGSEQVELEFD
# Description: as §1
# DNA primase = DNA primase (UniProt P0ABS7)
# Sequence of DNA primase (P0ABS7 whole entry): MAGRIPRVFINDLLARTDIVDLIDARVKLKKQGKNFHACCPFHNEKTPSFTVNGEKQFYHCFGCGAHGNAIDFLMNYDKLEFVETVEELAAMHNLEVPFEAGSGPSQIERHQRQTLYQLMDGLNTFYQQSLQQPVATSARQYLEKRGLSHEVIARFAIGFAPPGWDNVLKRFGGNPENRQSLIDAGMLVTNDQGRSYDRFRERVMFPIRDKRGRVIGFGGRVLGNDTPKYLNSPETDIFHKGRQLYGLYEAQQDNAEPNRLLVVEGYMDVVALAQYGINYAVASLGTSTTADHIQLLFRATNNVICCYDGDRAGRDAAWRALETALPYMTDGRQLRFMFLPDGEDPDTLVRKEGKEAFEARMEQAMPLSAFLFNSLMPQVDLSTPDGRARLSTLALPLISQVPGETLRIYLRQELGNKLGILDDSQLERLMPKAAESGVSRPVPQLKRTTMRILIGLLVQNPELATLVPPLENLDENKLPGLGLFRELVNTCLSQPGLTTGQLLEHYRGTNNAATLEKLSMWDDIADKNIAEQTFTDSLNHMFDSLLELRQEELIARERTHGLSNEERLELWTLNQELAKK
# Description: as §1
# GlmU = GlmU (UniProt A7ZTU1)
# Sequence of GlmU (A7ZTU1 whole entry, looked up): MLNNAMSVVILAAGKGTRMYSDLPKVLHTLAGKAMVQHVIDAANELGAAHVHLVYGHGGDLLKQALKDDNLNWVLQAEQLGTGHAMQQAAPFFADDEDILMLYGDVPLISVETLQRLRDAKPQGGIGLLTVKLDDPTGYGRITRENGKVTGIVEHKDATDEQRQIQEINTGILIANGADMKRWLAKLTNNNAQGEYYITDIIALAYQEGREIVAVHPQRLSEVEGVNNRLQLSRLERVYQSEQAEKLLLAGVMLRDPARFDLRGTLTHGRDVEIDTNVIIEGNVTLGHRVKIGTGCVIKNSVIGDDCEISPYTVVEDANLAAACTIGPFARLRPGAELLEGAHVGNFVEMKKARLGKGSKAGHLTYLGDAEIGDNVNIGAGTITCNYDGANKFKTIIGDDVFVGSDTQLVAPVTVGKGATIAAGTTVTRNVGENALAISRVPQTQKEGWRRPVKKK
# Description: as §1
# Guanlyate kinase = Guanlyate kinase (UniProt Q0TBG1)
# Sequence of Guanlyate kinase (Q0TBG1 whole entry): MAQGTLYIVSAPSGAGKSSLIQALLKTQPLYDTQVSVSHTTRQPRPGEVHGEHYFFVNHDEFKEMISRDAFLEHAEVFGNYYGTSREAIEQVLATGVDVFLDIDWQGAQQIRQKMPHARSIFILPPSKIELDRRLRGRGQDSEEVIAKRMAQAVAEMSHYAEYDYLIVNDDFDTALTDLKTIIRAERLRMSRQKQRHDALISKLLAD
# Description: as §1
# MurA = MurA (UniProt Q3YX52)
# Sequence of MurA (Q3YX52 whole entry): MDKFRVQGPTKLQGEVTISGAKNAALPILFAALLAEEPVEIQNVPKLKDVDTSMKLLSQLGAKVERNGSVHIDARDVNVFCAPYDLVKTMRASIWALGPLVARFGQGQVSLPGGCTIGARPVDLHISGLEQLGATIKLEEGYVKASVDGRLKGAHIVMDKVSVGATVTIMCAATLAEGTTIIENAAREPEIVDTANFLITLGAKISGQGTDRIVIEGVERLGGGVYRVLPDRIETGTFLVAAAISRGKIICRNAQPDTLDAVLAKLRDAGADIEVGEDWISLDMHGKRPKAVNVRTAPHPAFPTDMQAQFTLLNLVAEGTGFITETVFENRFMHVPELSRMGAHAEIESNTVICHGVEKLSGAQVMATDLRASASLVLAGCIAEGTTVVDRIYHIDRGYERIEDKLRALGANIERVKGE
# Description: as §1
# MurD = molecular target: T1, MurD (UniProt P14900)
# T1 sequence (whole entry): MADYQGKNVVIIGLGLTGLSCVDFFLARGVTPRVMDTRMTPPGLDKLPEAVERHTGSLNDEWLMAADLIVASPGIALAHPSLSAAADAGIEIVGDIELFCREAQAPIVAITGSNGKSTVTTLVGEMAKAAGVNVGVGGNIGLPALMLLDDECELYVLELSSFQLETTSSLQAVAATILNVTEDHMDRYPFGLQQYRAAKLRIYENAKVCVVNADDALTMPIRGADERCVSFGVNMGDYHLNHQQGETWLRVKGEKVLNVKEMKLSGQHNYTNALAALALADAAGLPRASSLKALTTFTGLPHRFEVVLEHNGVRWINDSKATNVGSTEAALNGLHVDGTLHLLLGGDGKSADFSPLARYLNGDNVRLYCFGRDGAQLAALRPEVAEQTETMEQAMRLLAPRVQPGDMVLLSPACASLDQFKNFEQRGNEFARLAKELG
# Description: as §1
# MurF = molecular target: T2, MurF (UniProt P11880)
# T2 sequence (whole entry): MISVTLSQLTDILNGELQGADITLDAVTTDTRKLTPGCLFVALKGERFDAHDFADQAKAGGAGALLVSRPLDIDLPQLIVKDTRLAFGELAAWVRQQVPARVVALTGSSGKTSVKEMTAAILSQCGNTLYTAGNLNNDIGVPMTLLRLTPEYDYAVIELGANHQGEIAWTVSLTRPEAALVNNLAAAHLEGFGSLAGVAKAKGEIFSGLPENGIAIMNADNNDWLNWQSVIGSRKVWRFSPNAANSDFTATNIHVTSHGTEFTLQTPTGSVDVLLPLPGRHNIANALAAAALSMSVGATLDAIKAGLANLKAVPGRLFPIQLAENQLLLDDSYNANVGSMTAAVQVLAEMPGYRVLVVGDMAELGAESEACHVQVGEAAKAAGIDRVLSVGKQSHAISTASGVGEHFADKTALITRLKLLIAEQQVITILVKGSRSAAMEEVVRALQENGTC
# Description: as §1
# RNA polymerase = test system: RNA polymerase
# Description: as §1
SMILES,relative enzymatic activity (DNA gyrase),relative enzymatic activity (DNA helicase),relative enzymatic activity (DNA ligase),relative enzymatic activity (DNA polymerase),relative enzymatic activity (DNA primase),relative enzymatic activity (GlmU),relative enzymatic activity (Guanlyate kinase),relative enzymatic activity (MurA),relative enzymatic activity (MurD),relative enzymatic activity (MurF),relative enzymatic activity (RNA polymerase)
CC[C@H]1OC(=O)[C@H](C)[C@@H](O[C@H]2C[C@@](C)(OC)[C@@H](O)[C@H](C)O2)[C@H](C)[C@@H](O[C@@H]2O[C@H](C)C[C@H](N(C)C)[C@H]2O)[C@](C)(O)C[C@@H](C)C(=O)[C@H](C)[C@@H](O)[C@]1(C)O,0.598 ± 0.22,0.608 ± 0.21,0.92 ± 0.048,0.503 ± 0.71,0.838 ± 0.027,0.9665 ± 0.0044,0.961 ± 0.098,0.848 ± 0.071,0.584 ± 0.39,0.939 ± 0.22,0.863 ± 0.024
O=C1OC(=O)[C@H]2[C@@H]1[C@H]1CC[C@H]2O1,0.864 ± 0.32,0.551 ± 0.09,1.15 ± 0.085,1.01 ± 0.012,0.811 ± 0.0082,1.07 ± 0.033,1.01 ± 0.066,0.734 ± 0.16,0.606 ± 0.38,0.979 ± 0.22,0.888 ± 0.18
CC[C@H]1OC(=O)C[C@@H](O)[C@H](C)[C@@H](O[C@@H]2O[C@H](C)C[C@H](N(C)C)[C@H]2O)[C@@H](CC=O)C[C@@H](C)C(=O)/C=C/[C@]2(C)O[C@H]2[C@@H]1C,0.781 ± 0.33,0.296 ± 0.13,0.912 ± 0.064,1.17 ± 0.26,0.854 ± 0.017,1.0039 ± 0.00034,0.968 ± 0.11,0.673 ± 0.17,0.55 ± 0.38,1.06 ± 0.2,0.864 ± 0.08
CC[C@@H](C)CCCCC(=O)N[C@@H](CCN)C(=O)N[C@H](C(=O)N[C@@H](CCN)C(=O)N[C@H]1CCNC(=O)[C@H]([C@@H](C)O)NC(=O)[C@H](CCN)NC(=O)[C@H](CCN)NC(=O)[C@H](CC(C)C)NC(=O)[C@@H](Cc2ccccc2)NC(=O)[C@@H](CCN)NC1=O)[C@@H](C)O,1.66 ± 0.37,0.0939 ± 0.022,0.701 ± 0.47,0.34 ± 0.059,0.616 ± 0.13,1.11 ± 0.016,0.449 ± 0.055,0.646 ± 0.21,0.674 ± 0.44,0.991 ± 0.22,0.46 ± 0.03
CN(C)[C@@H]1C(=O)[C@@H](C(N)=O)C(=O)[C@@]2(O)C(=O)[C@@H]3C(=O)c4c(O)c(NC(=O)CN5CCCC5)cc(F)c4C[C@H]3C[C@@H]12,0.0486 ± 0.069,0.103 ± 0.0053,0.94816 ± 9.1e-05,1.06 ± 0.31,0.456 ± 0.15,0.9445 ± 0.0056,0.347 ± 0.035,0.63 ± 0.26,0.632 ± 0.45,0.943 ± 0.19,0.118 ± 0.028
CCCC[P+](CCCC)(CCCC)Cc1ccc(NC(=O)[C@H](Cc2ccc3ccccc3c2)N/C(=N/C2CCCCC2)NC2CCCCC2)cc1,0.00696 ± 0.0098,0.0186 ± 0.0015,1.08 ± 0.094,0.73 ± 0.026,0.595 ± 0.0097,0.134 ± 0.011,0.223 ± 0.023,0.0355 ± 0.0073,0.167 ± 0.12,0.108 ± 0.017,0.346 ± 0.01
NC(C(=O)NC1C(=O)N2C(C(=O)O)=C(Cl)CSC12)c1ccccc1 (configuration not stated),1.09 ± 0.06,0.441 ± 0.046,1.07 ± 0.039,1.38 ± 0.51,0.74 ± 0.23,0.982 ± 0.015,1.04 ± 0.088,0.0755 ± 0.013,0.58 ± 0.4,0.945 ± 0.26,0.971 ± 0.085
CON=C(C(=O)NC1C(=O)N2C(C(=O)O)=C(C[N+]3(C)CCCC3)CSC12)c1csc(N)n1.[Cl-] (configuration not stated),0.384 ± 0.0047,0.431 ± 0.059,1.345 ± 0.0088,1.28 ± 0.35,0.724 ± 0.23,0.969 ± 0.022,1.02 ± 0.026,0.222 ± 0.0031,0.568 ± 0.37,0.962 ± 0.17,0.897 ± 0.023
CN[C@@H]1[C@H](O)[C@H](NC)[C@H]2O[C@@]3(O)C(=O)C[C@@H](C)O[C@H]3O[C@@H]2[C@H]1O,0.826 ± 0.36,0.508 ± 0.2,1.12 ± 0.086,1.09 ± 0.072,0.8044 ± 0.0019,1 ± 0.033,1.06 ± 0.05,0.601 ± 0.16,0.624 ± 0.44,1.16 ± 0.02,0.91 ± 0.14
COC1C=COC2(C)Oc3c(C)c(O)c4c(O)c(c(C=NN5CCN(C6CCCC6)CC5)c(O)c4c3C2=O)NC(=O)C(C)=CC=CC(C)C(O)C(C)C(O)C(C)C(OC(C)=O)C1C (configuration not stated),0.305 ± 0.28,0.66 ± 0.082,0.866 ± 0.13,0.952 ± 0.37,0.647 ± 0.093,0.259 ± 0.016,0.435 ± 0.013,0.144 ± 0.12,0.132 ± 0.046,0.4854 ± 0.0039,0.0856 ± 0.00076
CON=C(C(=O)N[C@@H]1C(=O)N2C(C(=O)O)=C(CSc3nc(=O)c(O)nn3C)CS[C@H]12)c1csc(N)n1,0.722 ± 0.42,0.448 ± 0.015,0.961 ± 0.042,1.05 ± 0.24,0.8 ± 0.022,0.861 ± 0.055,0.984 ± 0.11,0.0646 ± 0.0061,0.568 ± 0.39,0.955 ± 0.25,0.524 ± 0.35
CC1(C)S[C@@H]2[C@H](NC(=O)[C@H](N)c3ccccc3)C(=O)N2[C@H]1C(=O)OCOC(=O)[C@@H]1N2C(=O)C[C@H]2S(=O)(=O)C1(C)C,0.828 ± 0.25,0.472 ± 0.23,0.742 ± 0.024,0.512 ± 0.72,0.809 ± 0.025,0.994 ± 0.012,0.946 ± 0.046,0.6 ± 0.24,0.58 ± 0.38,1.11 ± 0.15,0.868 ± 0.042
CC1CN(c2c(F)c(N)c3c(=O)c(C(=O)O)cn(C4CC4)c3c2F)CC(C)N1 (configuration not stated),0.00841 ± 0.012,0.442 ± 0.043,1.49 ± 0.054,1.23 ± 0.24,0.715 ± 0.21,0.913 ± 0.04,0.883 ± 0.029,0.603 ± 0.083,0.597 ± 0.4,0.543 ± 0.76,0.92 ± 0.0099
Cl.Cl.N=C(NCCCCCCNC(=N)NC(=N)Nc1ccc(Cl)cc1)NC(=N)Nc1ccc(Cl)cc1,0.0297 ± 0.042,0.0449 ± 0.0094,0.488 ± 0.68,0.365 ± 0.03,0.306 ± 0.046,0.9017 ± 0.0055,0.341 ± 0.043,0.108 ± 0.015,0.545 ± 0.35,0.871 ± 0.16,0.0331 ± 0.011
CC1CN(c2c(F)c(F)c3c(=O)c(C(=O)O)cn(C4CC4)c3c2F)CC(C)N1 (configuration not stated),0.063 ± 0.089,0.599 ± 0.21,1.09 ± 0.085,0.509 ± 0.72,0.8561 ± 0.0075,0.97 ± 0.066,0.949 ± 0.073,0.676 ± 0.015,0.597 ± 0.41,1.09 ± 0.014,0.847 ± 0.13
O=c1[nH]c(=O)n([C@H]2C[C@H](O)[C@@H](CO)O2)cc1F,0.574 ± 0.53,0.629 ± 0.23,0.789 ± 0.18,1.15 ± 0.27,0.8368 ± 0.0026,0.979 ± 0.066,0.927 ± 0.06,0.762 ± 0.13,0.584 ± 0.38,0.953 ± 0.23,0.7944 ± 0.0043
CC1COc2c(N3CCN(C)CC3)c(F)cc3c(=O)c(C(=O)O)cn1c23 (configuration not stated),0.0425 ± 0.06,0.698 ± 0.077,1.39 ± 0.046,1.3 ± 0.35,0.722 ± 0.2,1.1 ± 0.2,0.937 ± 0.12,0.757 ± 0.05,0.584 ± 0.4,0.976 ± 0.2,1.16 ± 0.38
